From PubChem BioAssay (NCI)
Compounds without any hit were thinned out: in the full panel of roughly 83,000, 20% have a hit.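 The test compound was applied at a single concentration to cells in 96-well plates for 48 hours, and percent growth was recorded.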 Values without a mark were called inactive. The source made the active and inactive calls. How the source made its calls: active means growth percent below 10; inactive means the rest.

Key:
Test in all cases: NCI-60 one-dose screen, 48 h (100 = growth as untreated, 0 = no growth, -100 = all killed)
Details in all cases: 10 µM
DU-145 prostate = test system: DU-145 prostate
K-562 leukemia = test system: K-562 leukemia
MALME-3M melanoma = test system: MALME-3M melanoma
MDA-MB-231 breast = test system: MDA-MB-231 breast
RXF 393 renal = test system: RXF 393 renal
SF-268 CNS = test system: SF-268 CNS
SF-295 CNS = test system: SF-295 CNS
SF-539 CNS = test system: SF-539 CNS
UACC-257 melanoma = test system: UACC-257 melanoma
M14 melanoma = test system: M14 melanoma
HCT-15 colon = test system: HCT-15 colon
HT29 colon = test system: HT29 colon
SNB-75 CNS = test system: SNB-75 CNS
SNB-19 CNS = test system: SNB-19 CNS
PC-3 prostate = test system: PC-3 prostate
SK-MEL-5 melanoma = test system: SK-MEL-5 melanoma
LOX IMVI melanoma = test system: LOX IMVI melanoma
SK-MEL-28 melanoma = test system: SK-MEL-28 melanoma
UACC-62 melanoma = test system: UACC-62 melanoma
U251 CNS = test system: U251 CNS

| SMILES | growth (DU-145 prostate) | growth (K-562 leukemia) | growth (MALME-3M melanoma) | growth (MDA-MB-231 breast) | growth (RXF 393 renal) | growth (SF-268 CNS) | growth (SF-295 CNS) | growth (SF-539 CNS) | growth (UACC-257 melanoma) | growth (M14 melanoma) | growth (HCT-15 colon) | growth (HT29 colon) | growth (SNB-75 CNS) | growth (SNB-19 CNS) | growth (PC-3 prostate) | growth (SK-MEL-5 melanoma) | growth (LOX IMVI melanoma) | growth (SK-MEL-28 melanoma) | growth (UACC-62 melanoma) | growth (U251 CNS) |
| --- | --- | --- | --- | --- | --- | --- | --- | --- | --- | --- | --- | --- | --- | --- | --- | --- | --- | --- | --- | --- |
| C=CCOc1ccc2c(c1)CC=C1[C@@H]2CC[C@]2(C)C(=O)/C(=N/O)C[C@@H]12 | 91.7% | 8.09% (active) | 96.2% | 90.2% | 53.7% | 76.3% | 64.3% | 46.1% | 117% | 79.4% | 15% | 26.8% | 115% | 104% | 87% | 84.7% | 66.9% | 105% |  |  |
| CCCCCC(CCC)COC(=O)c1ccc(OC)cc1 (configuration not stated) | 109% | 105% | 97.4% | 109% | 115% | 106% | 102% | 96.9% | 90.8% | 101% | 99% | 101% | 89.2% | 112% | 84.1% | 104% | 94.5% | 110% | 104% |  |
| CCCc1ccnc(NS(=O)(=O)c2ccc(N)cc2)n1 | 117% | 54.7% | 67.1% | 81.9% | 102% | 95.6% | 95.9% | 71.8% | 43.4% | 95.8% | 105% | 72.9% | 88.2% |  | 60.7% | 84.3% | 82.9% | 78.9% | 85.7% | 54.6% |
| COc1ccc(-c2nc3sc(-c4ccccc4)c(-c4ccccc4)n3c2/C=C/c2ccc(F)cc2)cc1 | 103% | 107% | 96.6% | 86.7% | 89.4% | 97.8% | 97% | 92.1% | 99% | 83.1% | 91.4% | 94.7% | 72.3% |  | 61.6% | 99.6% | 87.1% | 109% | 82.8% | 99.3% |
| O=c1ccc2nc(-c3ccccc3)nn(-c3ccccc3)c-2c1 | -95.4% (active) | -39% (active) | -92.5% (active) | 76.3% | -92.8% (active) | 70.5% | 23.9% | 105% | -97.3% (active) | 51.2% | -75.9% (active) | -53.5% (active) | 93.3% |  | 43.5% | 19.8% | -51.9% (active) | 26.4% | 30.1% | 66.2% |
| CCc1ccc(-c2nnc(COc3ccc(-c4nc5cc(Cl)c(Cl)cc5[nH]4)cc3OC)o2)cc1 | 66.6% | 15.5% | 57.9% | 58% | 46% | 99.1% | 88.2% | 26.1% | 91.4% | 52.6% | 44.9% | 62.1% | 48.4% | 68.3% | 52.6% | 84.9% | 43.3% | 67.1% | 78.8% |  |
| Cc1cc(C)c2nc(C)c(C)[n+]([O-])c2c1 | 110% | 89.2% | 95.6% | 118% | 114% | 106% | 101% | 97.2% | 84.8% | 102% | 97.6% | 96.3% | 84.1% |  | 72.8% | 104% | 95.4% | 106% | 105% | 90.6% |
| COCCNCC(O)Cn1c2ccc(Cl)cc2c2cc(Cl)ccc21 (configuration not stated) | 7.48% (active) | -17.1% (active) | -86.3% (active) | -33.1% (active) | 3.52% (active) | 7.96% (active) | -6.61% (active) | -85% (active) | -81% (active) | -87.4% (active) | -54.1% (active) | -15.5% (active) | 40.7% |  | 8.25% (active) | -96.1% (active) | -31.4% (active) | -26.3% (active) | -73.3% (active) | -5.49% (active) |
| CC(=O)c1ccc(NCn2nc(-c3ccc(Cl)cc3)oc2=S)cc1 | 109% | 88.1% | 114% | 87.8% | 117% | 109% | 102% | 95% | 93% | 104% | 99.3% | 98.3% | 107% | 95.8% | 89.9% | 104% | 90.3% | 95.5% | 93.3% |  |
| COc1cc(CSc2nc3ccc(C)cc3c(=O)n2-c2ccccc2)cc(OC)c1OC | 29.8% | 10.4% | 42.5% | 38% | 14.2% | 47.5% | 32.8% | 3.56% (active) | 50.2% | 17.2% | 30.1% | 14.3% | -7.55% (active) | 57.2% | 49.1% | 20% | 36% | 52% | 20.8% |  |
| O=c1oc2cc(OS(=O)(=O)C3CC3)ccc2c2c1CCCCCC2 | 91.4% | 51.2% | 95.3% | 78.3% | 88.3% | 94.4% | 75.3% | 82.2% | 92.8% | 81.4% | 72.8% | 25.9% | 98.7% |  | 68.7% | 37.3% | 85.8% | 93.7% | 71.3% | 79.1% |
| COc1ccc2nc(-c3ccccc3)cc(C(C)=O)c2c1 | 107% | 84.1% | 86.5% | 89.5% | 102% | 96.1% | 96.3% | 86.1% | 99.9% | 95.3% | 94.9% | 93.6% | 79.7% | 101% | 84.4% | 98.5% |  | 108% | 91.1% |  |
| COc1cccc(C(=O)NNc2nc(N3CCOCC3)nc(N3CCN(C(c4ccccc4)c4ccccc4)CC3)n2)c1 | 87.2% | 63.5% | 91.7% | 86.3% | 69.4% | 71.5% | 87.3% | 93.6% | 90.9% | 114% | 89.2% | 95% | 71.5% |  | 55.1% | 53.3% | 83.1% | 93.4% | 65.8% | 85.2% |
| O=C(O)CNS(=O)(=O)c1ccc(OCCOc2ccc(S(=O)(=O)NCC(=O)O)cc2)cc1 | 107% | 104% | 99.7% | 108% | 106% | 98.9% | 104% | 93.6% | 104% | 104% | 96% | 98% | 97.2% | 106% | 96.5% | 97.4% | 96.8% | 106% | 102% |  |
| CCN(CC)CCOC(=O)c1ccc(NC(=O)Nc2cccc(Cl)c2)cc1 | 105% | 91.1% | 97.6% | 93.7% | 99.4% | 97.3% | 93% | 98.7% | 91% | 103% | 95.6% | 96.3% | 81.8% | 108% |  | 101% | 94.6% | 106% | 102% |  |
